Bioassay records: PubChem BioAssay, National Center for Advancing Translational Sciences (NCATS)
Rows were chosen to be rich in hits. Some 18% of all compounds tested hit in one or more screens of this group.
DT40 TDP1 CPT: growth inhibition of DT40 Tdp1-/-;hTDP1 cells with camptothecin (screen for TDP1 inhibitors); chicken DT40 Tdp1-/-;hTDP1 cells + 20 nM CPT, ATP luminescence, 48 h; Potency, µM (series often up to 46.2 µM), hits mostly inhibitors; 420,000 compounds, 12% hits; note: nearly all actives have a fitted effect of over 55% in size
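Chicken DT40 Tdp1-/- cells stably complemented with human TDP1 were seeded at 400 cells/well in medium containing 20 nM camptothecin, exposed to pin-transferred compounds, and grown at 37 °C for at least 48 hr. Viability was read as ATP luminescence.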
CtBP-E1A inh: CtBP/E1A binding inhibition. activity change, % (no concentration beside the values). AlphaScreen GST-E1A/His-CtBP binding, 1536-well; active compounds read low. 340,000 compounds, 0.49% hits; in the data active = activity change below about -65%; inconclusive = mostly about -30% to -63%
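Homogeneous bead-based format: GST-tagged E1A captured on glutathione donor beads, His-tagged CtBP on nickel acceptor beads; compounds precede bead addition by 2 h at 37 °C.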
DT40 TDP1 no CPT: qHTS for Inhibitors of human tyrosyl-DNA phosphodiesterase 1 (TDP1): qHTS in cells in absence of CPT; 420,000 compounds, 15% hits; DT40 Tdp1-/- hTDP1 cells, no CPT, ATP luminescence, 48 h; Potency, µM (highest dose often 46.2 µM), hits mostly inhibitors; note: nearly all actives have a fitted effect of over 55% in size
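No-CPT arm: Tdp1-/-;hTDP1 DT40 cells (400/well) plus compounds, incubated ≥48 hr at 37 °C. Readout CellTiter-Glo luminescence.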
IL1B secr inh: blocks inflammasome-driven IL-1 beta release; THP-1 LPS/ATP IL-1B secretion, AlphaLISA, 16 h; active compounds read low; 360,000 compounds, 4.7% hits; activity change, % at 57.5 µM; AID 743279; in the data active = activity change below about -50%; inconclusive = mostly about -30% to -49%
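THP-1 cells pretreated 1 hr with compounds (up to 57.5 uM final), then stimulated with LPS (250 ng/mL final) plus ATP (1.25 mM final); secreted IL-1B measured by AlphaLISA after 16 hr, decreased signal indicating inhibition.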
TDP1 inh: TDP1 (human) enzyme inhibition; recombinant TDP1, AlphaScreen DNA substrate cleavage; AID 485290; 350,000 compounds, 0.28% hits; Potency, µM (series often up to 130 µM), actives largely listed as inhibitors; note: nearly all actives have a fitted effect of over 40% in size
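Tdp1 1 nM final; 15 min RT w/ cpd; substrate 15 nM, 5 min; beads 10 ug/ml, 10 min; AlphaScreen read. Neg ctrl: no enzyme.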
Six1-Eya2 inh: Six1/Eya2 interaction inhibition; Q15475+O00167; AlphaScreen GST-Six1/His-Eya2 binding, biochemical; active compounds read low; activity change, % (no concentration beside the values); 360,000 compounds, 0.56% hits; in the data active = activity change below about -65%; inconclusive = mostly about -30% to -63%
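AlphaScreen with GST-Six1 and His-Eya2 (5X mix: 250 nM and 500 nM), glutathione donor and nickel acceptor beads; buffer 50 mM Tris pH 8.0, 300 mM NaCl, 1 mM TCEP; 1 h at 37 C in the dark.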
Hits are given with their value; i = inactive; ? = inconclusive; nt = no result given. Unless noted, calls come from the whole dose curve; as a rule, active = well fitted curve in the direction sought with a large enough effect; inconclusive = small, poorly fitted or top-dose-only effect, or another doubt; inactive = no such curve, though single readings can be large; an effect the other way counts as inactive or inconclusive.

SMILES	DT40 TDP1 CPT	CtBP-E1A inh	DT40 TDP1 no CPT	IL1B secr inh	TDP1 inh	Six1-Eya2 inh
Cn1nc(CC(=O)Nc2ncc(Br)s2)c2ccccc2c1=O	10µM	i	?	i	i	i
CCN(C(=O)Cn1nnc2sc(-c3ccccc3)cc2c1=O)c1cccc(C)c1	16.4µM	nt	?	nt	i	nt
CCOC(=O)c1ccc(NC(=O)c2cc(S(=O)(=O)N3CCOCC3)ccc2O)cc1	?	i	21µM	i	i	i
Cc1c(C2(O)CCCCC2)[nH]c2ccc(C(F)(F)F)cc12	?	i	?	i	i	i
CCS(=O)(=O)c1nc(S(=O)(=O)c2ccc(C)cc2)c(N2CCC(C)CC2)s1	?	nt	?	i	i	i
COc1ccc(-c2ccc3c(c2)S(=O)(=O)c2cccc(C(=O)N4CCN(c5ccccn5)CC4)c2C3=O)cc1OC	18µM	i	15µM	i	nt	i
COc1cccc(-c2cnc3c(NC(C)=O)cc(-c4ccncc4)cn23)c1	?	i	16µM	i	nt	i
CN[C@H]1CCc2cc(OC)c(OC)c(OC)c2-c2ccc(N(C)CC(OC)OC)c(=O)cc21	7.3µM	nt	6.5µM	i	nt	i
CCCCc1cc(=O)oc2cc(OCC(=O)NCc3ccccn3)c(Cl)cc12	i	i	i	i	i	i
Cc1ccc(-c2cc(C(=O)OCC(=O)N(C)C3CCS(=O)(=O)C3)c3ccccc3n2)c(C)c1 (stereo not drawn)	i	i	i	i	i	i
N#C/C(=C/c1ccc(N2CCOCC2)o1)c1ccc(Br)cc1	9.2µM	i	15µM	-106	i	i
Cc1csc(NC(=O)c2cccs2)n1	i	i	i	i	i	i
Cc1ccccc1Cn1c(=O)n(Cc2ccc(Cl)cc2)c(=O)c2cccnc21	15µM	nt	16µM	nt	i	nt
O=[N+]([O-])c1cc([N+](=O)[O-])c(N2CCOCC2)cc1NCc1ccccc1	8.2µM	i	18.4µM	i	i	i
CSc1ccc(C(O)c2ncc(-c3ccc(F)cc3)[nH]2)cc1 (stereo not drawn)	29.1µM	i	14.6µM	i	nt	i
Cc1cc(/C=C2/C(=N)N3C(c4ccccc4)=CSC3=NC2=O)c(C)n1-c1ccc(Cl)cc1	i	i	i	i	nt	i
CC(C)CNC(=O)c1ccccc1-c1ccccc1C(=O)O	i	i	i	i	i	i
O=C(NNC(=S)Nc1ccccc1)c1ccc(O)cc1	i	nt	i	i	nt	i
CCCc1nnc(NC(=O)c2oc3ccccc3c2COCC)s1	i	i	?	i	i	i
O=C(Cc1cccc(C(F)(F)F)c1)NCc1ccc(Cl)cc1	i	i	?	i	i	i
Cc1ccccc1CN1C(=O)C(O)(c2c[nH]c3ccccc23)c2cc(Cl)ccc21 (stereo not drawn)	16µM	nt	18µM	nt	i	nt
COc1ccc(CN(C)S(=O)(=O)c2nnc(NC(=O)C(C)C)s2)cc1OC	11.6µM	nt	10.3µM	nt	i	nt
CC(=O)Nc1cc(-c2ccc(C(=O)N3CCOCC3)cc2)cn2c(-c3ccc(C(C)=O)cc3)cnc12	26µM	i	12µM	i	nt	i
Cc1ccc(Cl)cc1-n1ncc2c(NCc3ccc(F)cc3)ncnc21	?	nt	?	nt	i	nt
CCOC(=O)C(NC(=O)Nc1ccccc1)(OCC)C(F)(F)F (stereo not drawn)	i	i	i	i	i	i
O=C(CSc1nc2[nH]ncc2c(=O)[nH]1)NCc1ccccc1Cl	i	i	i	i	i	i
COc1ccc(N(C)C(=O)c2cc3c(s2)-c2ccc(Cl)cc2S(=O)(=O)C3)c(OC)c1	18.4µM	i	?	i	i	i
CCCNC(=O)c1ccc(COc2ccc(CCC)cc2OC)o1	?	i	14.6µM	?	nt	i
Cc1c(NC(=O)c2cc3c(s2)-c2ccccc2OC3)cccc1[N+](=O)[O-]	?	?	18µM	-73	i	i
